Experimental findings from PubChem BioAssay are described below.

The nature of assay [1]: antimalarial activity against Dd2 strain (AID 2302;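 active = growth inhibition above 50% at the single 2 µM test dose, taken to imply half-maximal potency below 2 µM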;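 also: 0% = DMSO untreated growth and 100% = chloroquine plus artemisinin killed control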). To be noted: P. falciparum Dd2 in RBCs, LDH growth readout, 72 h; at 2 µM; active compounds read high.
The nature of assay [2]: HepG2 cytotoxicity, primary screen, cytotoxicity control for P. falciparum antimalarial project, cell-based, ATP luminescence (AID 2303;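 active = inhibition above 50%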;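 also: 0% = DMSO wells and 100% = digitonin-killed cells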). The note with it: HepG2 viability, 24-48 h, at 10 µM, active compounds read high.
Assay [3] has as its target L-lactate dehydrogenase (Plasmodium falciparum (isolate CDC / Honduras)) (UniProt Q27743). Description: PfLDH activity inhibition – cell lysate, 3D7 strain, counter-screen for P. falciparum growth inhibition project (AID 2304).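 Also: 0% = vehicle and 100% = reference inhibitor.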 The note with it: P. falciparum 3D7 crude extract, LDH APAD/NBT absorbance; at 2 µM; active compounds read high.
A short description of assay [4]: inhibition of 3D7 malaria parasite growth – strain 3D7 (AID 2306).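 Also: 0% = DMSO wells and 100% = chloroquine plus artemisinin control wells.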 The note with it: P. falciparum 3D7 erythrocytic growth, LDH absorbance, 72 h; at 2 µM; active compounds read high.
The target of assay [5] is Calcium-dependent protein kinase 1 (Plasmodium falciparum (isolate 3D7)) (UniProt P62344). Put plainly: PfCDPK1 kinase inhibitors, biochemical, TCAMS library (AID 1159585; cut-off not given, nearly all actives have IC50 up to about 0.98 µM;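 also: inhibitors leave more ATP so luminescence rises with inhibition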). To be noted: recombinant PfCDPK1, Kinase-Glo ATP depletion luminescence. For orientation: Kinase-Glo measures the ATP left after a reaction by luminescence.
Assay [6] addresses Plasmodium falciparum protein kinase 6 (PK6, PF3D7_1337100) (UniProt Q8IDW1). Put plainly: PfPK6 kinase inhibitors, biochemical, TCAMS library (AID 1159586). The note with it: recombinant PfPK6, Kinase-Glo ATP depletion luminescence.
Assay [7] has as its target Protein kinase 7 (PK7), Plasmodium falciparum 3D7 (PF3D7_0213400) (UniProt Q7YTF7). Description: inhibition of Plasmodium PK7 catalytic activity – biochemical, TCAMS antimalarial set, Kinase-Glo luminescence (AID 1159587). To be noted: recombinant PfPK7, Kinase-Glo ATP depletion luminescence.
The target of assay [8] is Calcium-dependent protein kinase 4 (Plasmodium falciparum (isolate 3D7)) (UniProt Q8IBS5). Put plainly: PfCDPK4 kinase inhibitors, biochemical, TCAMS library (AID 1159588; cut-off not given, nearly all actives have IC50 up to about 0.91 µM). To be noted: recombinant PfCDPK4, Kinase-Glo ATP depletion luminescence.

Each structure is given as a SMILES string. Values without a mark were called inactive. For some of these results: Entries with a potency or affinity are not part of this list. Activity calls are given as the source filed them. Unless noted, no rule for the calls is given here.

Chain of Calcium-dependent protein kinase 1 (Plasmodium falciparum (isolate 3D7)) (P62344 whole entry, looked up): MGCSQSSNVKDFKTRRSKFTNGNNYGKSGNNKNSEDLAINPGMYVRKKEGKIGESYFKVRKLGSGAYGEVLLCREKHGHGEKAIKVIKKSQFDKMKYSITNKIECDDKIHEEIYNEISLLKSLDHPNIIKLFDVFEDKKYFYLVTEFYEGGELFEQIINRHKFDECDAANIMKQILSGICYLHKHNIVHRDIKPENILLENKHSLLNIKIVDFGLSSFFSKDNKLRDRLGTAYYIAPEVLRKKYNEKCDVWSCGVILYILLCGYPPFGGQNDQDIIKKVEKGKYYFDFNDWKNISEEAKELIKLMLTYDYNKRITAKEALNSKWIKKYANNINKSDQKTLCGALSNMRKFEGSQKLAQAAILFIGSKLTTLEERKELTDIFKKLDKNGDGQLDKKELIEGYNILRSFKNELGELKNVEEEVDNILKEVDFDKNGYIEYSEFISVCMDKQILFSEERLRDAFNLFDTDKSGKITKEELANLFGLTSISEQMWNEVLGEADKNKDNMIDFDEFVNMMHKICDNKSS
Chain of Protein kinase 7 (PK7), Plasmodium falciparum 3D7 (PF3D7_0213400) (Q7YTF7 1-343): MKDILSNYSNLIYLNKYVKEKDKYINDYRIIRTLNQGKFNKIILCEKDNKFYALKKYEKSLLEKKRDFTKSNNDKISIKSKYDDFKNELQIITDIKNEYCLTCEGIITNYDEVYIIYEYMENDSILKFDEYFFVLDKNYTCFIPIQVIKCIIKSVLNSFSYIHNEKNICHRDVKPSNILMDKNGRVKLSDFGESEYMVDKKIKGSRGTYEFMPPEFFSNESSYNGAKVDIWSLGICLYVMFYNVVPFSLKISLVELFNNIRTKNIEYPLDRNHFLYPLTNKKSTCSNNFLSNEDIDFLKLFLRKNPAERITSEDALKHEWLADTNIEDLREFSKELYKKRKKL
Chain of L-lactate dehydrogenase (Plasmodium falciparum (isolate CDC / Honduras)) (Q27743 whole entry, looked up): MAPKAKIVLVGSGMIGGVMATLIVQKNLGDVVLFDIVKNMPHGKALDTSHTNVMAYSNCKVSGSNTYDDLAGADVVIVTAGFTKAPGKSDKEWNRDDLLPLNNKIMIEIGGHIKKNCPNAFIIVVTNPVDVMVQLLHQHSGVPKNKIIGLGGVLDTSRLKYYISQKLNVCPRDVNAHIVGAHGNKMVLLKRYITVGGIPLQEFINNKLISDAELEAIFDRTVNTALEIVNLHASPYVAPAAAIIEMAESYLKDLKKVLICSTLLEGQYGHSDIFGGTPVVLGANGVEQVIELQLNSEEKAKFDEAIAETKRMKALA
Chain of Plasmodium falciparum protein kinase 6 (PK6, PF3D7_1337100) (Q8IDW1 1-305): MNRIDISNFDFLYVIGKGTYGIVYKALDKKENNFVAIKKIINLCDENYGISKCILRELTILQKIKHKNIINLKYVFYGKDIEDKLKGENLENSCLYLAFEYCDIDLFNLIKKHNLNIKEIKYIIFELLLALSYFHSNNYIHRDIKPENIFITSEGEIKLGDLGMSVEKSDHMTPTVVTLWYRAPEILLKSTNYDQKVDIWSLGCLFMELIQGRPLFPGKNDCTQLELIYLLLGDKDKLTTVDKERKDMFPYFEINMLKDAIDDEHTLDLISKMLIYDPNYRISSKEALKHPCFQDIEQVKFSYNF
Chain of Calcium-dependent protein kinase 4 (Plasmodium falciparum (isolate 3D7)) (Q8IBS5 whole entry, looked up): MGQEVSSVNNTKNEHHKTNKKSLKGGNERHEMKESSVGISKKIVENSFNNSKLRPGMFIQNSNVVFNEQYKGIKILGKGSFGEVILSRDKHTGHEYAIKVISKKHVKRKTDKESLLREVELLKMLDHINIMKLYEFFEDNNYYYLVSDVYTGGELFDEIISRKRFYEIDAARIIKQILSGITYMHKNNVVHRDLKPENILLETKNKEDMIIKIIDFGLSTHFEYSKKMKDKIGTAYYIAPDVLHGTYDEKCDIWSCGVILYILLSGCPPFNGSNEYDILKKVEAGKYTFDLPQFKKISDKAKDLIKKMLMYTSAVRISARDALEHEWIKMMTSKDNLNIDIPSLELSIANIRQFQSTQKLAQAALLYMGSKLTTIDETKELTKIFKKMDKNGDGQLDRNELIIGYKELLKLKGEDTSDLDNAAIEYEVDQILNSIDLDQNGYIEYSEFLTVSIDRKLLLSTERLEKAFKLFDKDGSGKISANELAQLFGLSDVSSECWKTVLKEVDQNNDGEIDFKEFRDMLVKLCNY

As to `Cc1ccc(O)c(-c2cc(C(=O)Nc3ccc(S(=O)(=O)N4CCCCC4)cc3)[nH]n2)c1`, the growth inhibition in assay [1] is 98% (active); in assay [4] it was 94% (active). In addition, the inhibition (usually the change of the read-out against control, counted positive when it falls) in assay [2] was 31%; in assay [3] it was -4%. The outcome in assay [5], in assay [6], in assay [7] and in assay [8] was inactive.

`Cc1ccc(C)c2sc(N3CCN(C(=O)c4ccc([N+](=O)[O-])o4)CC3)nc12`: the values for the growth inhibition in assay [1] and in assay [4] were 89% (active) and 96% (active), respectively. For the same compound, the figures for the inhibition in assay [2] and in assay [3] were -2% and 2%, respectively. In addition, the result in assay [5], in assay [6], in assay [7] and in assay [8] was inactive.

Take `CC(C)c1ccc(N(CC(=O)N/N=C/c2ccc(C(F)(F)F)cc2)S(=O)(=O)c2ccc(C(F)(F)F)cc2)cc1`: the growth inhibition in assay [1] is 44%; in assay [4], 91% (active). For the same compound, the results for the inhibition in assay [2] and in assay [3] were 2% and 3%, respectively. For the same compound, the outcome in assay [5], in assay [6], in assay [7] and in assay [8] was inactive.

Regarding `CCN(CC)c1nc(N)c2c(N)nc3c(c2c1C#N)C(=O)CN3Cc1ccccc1`, the growth inhibition in assay [1] and in assay [4] was 96% (active) in each case. Moreover, the inhibition is 26% in assay [2] and -3% in assay [3]. Also, the result in assay [5], in assay [6], in assay [7] and in assay [8] was inactive.

For the compound `COc1ccc2nccc([C@@H](O)CN3CCC(NC(=O)C(=O)c4c[nH]c5c(C)cccc45)CC3)c2c1`, the growth inhibition in assay [1] was 94% (active); in assay [4], 102% (active). The inhibition in assay [2] is 17%; in assay [3], -3%. The result in assay [5], in assay [6], in assay [7] and in assay [8] was inactive.

As for `CN(C)Cc1ccc(-c2ccc(NC(=O)c3ccc4c(=O)n(Cc5ccccc5)cnc4c3)cc2)cc1`, the growth inhibition in assay [1] is 39%; in assay [4] it was 100% (active). The inhibition was 94% (active) in assay [2] and -2% in assay [3]. Also, the outcome in assay [5], in assay [6], in assay [7] and in assay [8] was inactive.

With `Cc1cccc2[nH]c(-c3ccc(-c4ccc(NC(=O)NCc5ccc(F)cc5)cc4)cc3)nc12`, the growth inhibition is 99% (active) in assay [1] and 100% (active) in assay [4]. The inhibition in assay [2] is 70% (active); in assay [3], -3%. In addition, the result in assay [5], in assay [6], in assay [7] and in assay [8] was inactive.

With `N#Cc1ccc2c(c1)CCN(CCC1CCC(NC(=O)/C=C/c3cnc4ccccc4c3)CC1)CC2` (stereo not given), the values for the growth inhibition in assay [1] and in assay [4] were 21% and 87% (active), respectively. The figures for the inhibition in assay [2] and in assay [3] were 22% and -1%, respectively. Further, the result in assay [5], in assay [6], in assay [7] and in assay [8] was inactive.

On to `CCCN1CCCN(Cc2cccc(NC(=O)c3ccc(-c4ccccc4)cc3)c2)CC1`, for which the values for the growth inhibition in assay [1] and in assay [4] were 15% and 92% (active), respectively. The inhibition in assay [2] is 34%; in assay [3], 1%. The result in assay [5], in assay [6], in assay [7] and in assay [8] was inactive.

On to `CCCCCCn1c(Sc2ccc(C#N)c([N+](=O)[O-])c2)nnc1-c1ccccc1`, for which the results for the growth inhibition in assay [1] and in assay [4] were 41% and 97% (active), respectively. The inhibition is 23% in assay [2] and -1% in assay [3]. Also, the outcome in assay [5], in assay [6], in assay [7] and in assay [8] was inactive.

For `O=C(Nc1cccc(CN2CCCN(Cc3ccc(O)cc3)CC2)c1)c1ccc2ccccc2c1`, the growth inhibition is 78% (active) in assay [1] and 101% (active) in assay [4]. For the same compound, the inhibition in assay [2] was 20%; in assay [3], 1%. The outcome in assay [5], in assay [6], in assay [7] and in assay [8] was inactive.

As to `CC(C)CC1c2[nH]c3ccccc3c2CCN1C(=O)CCc1ccccc1` (stereo not given), the growth inhibition in assay [1] is 82% (active); in assay [4] it was 92% (active). In addition, the inhibition in assay [2] is -13%; in assay [3] it was -2%. Also, the result in assay [5], in assay [6], in assay [7] and in assay [8] was inactive.

Turning to `Cc1cccc(CN2CCC(CNC(=O)c3cc4c(-c5ccccc5F)nn(C)c4s3)CC2)c1`, the growth inhibition in assay [1] was 15%; in assay [4] it was 85% (active). Moreover, the inhibition in assay [2] was 18%; in assay [3], -4%. Further, the result in assay [5], in assay [6], in assay [7] and in assay [8] was inactive.

As for `COc1ccc(C2CC(c3ccccc3)=NN2C(=O)c2ccc(Br)o2)cc1` (stereo not given), the growth inhibition in assay [1] was 45%; in assay [4], 96% (active). The inhibition in assay [2] was 6%; in assay [3], -6%. Also, the result in assay [5], in assay [6], in assay [7] and in assay [8] was inactive.

With `COc1ccc(NC(=O)/C=C/c2ccccc2Cl)cc1OCCN1CCC(Cc2cc3ccccc3[nH]2)CC1`, the growth inhibition in assay [1] was 8%; in assay [4] it was 92% (active). The inhibition in assay [2] is 56% (active); in assay [3] it was 0%. The outcome in assay [5], in assay [6], in assay [7] and in assay [8] was inactive.

Turning to `CCN(CC)C(C)(C)CN(Cc1ccc(-c2ccc(C(F)(F)F)cc2)cc1)C(=O)Cn1c(CCc2cccc(F)c2F)nc(=O)c2ccccc21`, the growth inhibition in assay [1] was 79% (active); in assay [4], 91% (active). Moreover, the values for the inhibition in assay [2] and in assay [3] were 53% (active) and -2%, respectively. The result in assay [5], in assay [6], in assay [7] and in assay [8] was inactive.

For the compound `CCOC(=O)c1ccc(NC(=O)Nc2cccc(-c3cccc(-c4nc5ccc(F)cc5[nH]4)c3)c2)cc1`, the growth inhibition is 100% (active) in assay [1] and 101% (active) in assay [4]. Also, the results for the inhibition in assay [2] and in assay [3] were 85% (active) and 6%, respectively. For the same compound, the result in assay [5], in assay [6], in assay [7] and in assay [8] was inactive.

With `Cn1ccnc1-c1nc2ccccn2c1NCC(=O)Nc1ccccc1N1CCCCC1`, the growth inhibition in assay [1] is 57% (active); in assay [4] it was 85% (active). The inhibition in assay [2] is 16%; in assay [3], -7%. The outcome in assay [5], in assay [6], in assay [7] and in assay [8] was inactive.

Consider `CN(C)Cc1c(O)ccc2oc(Cc3ccccc3)cc12`, for which the growth inhibition in assay [1] was 94% (active); in assay [4], 99% (active). The inhibition in assay [2] and in assay [3] was 0% throughout. Also, the result in assay [5], in assay [6], in assay [7] and in assay [8] was inactive.

For the compound `Cc1c(C)c2c(c(C)c1O)CCC(C)(CCC(=O)O)O2` (stereo not given), the growth inhibition in assay [1] is -4%; in assay [4], 96% (active). The inhibition in assay [2] is 8%; in assay [3] it was 0%. Besides, the result in assay [5], in assay [6], in assay [7] and in assay [8] was inactive.
